A selection: hits, their analogues and other compounds. The true share with any hit is near 19%.
IL-1B inflam inh: inflammasome signaling inhibition, IL-1 beta readout | THP-1 LPS/ATP IL-1B secretion, AlphaLISA, 16 h; hits give low values | activity change, % at 57.5 µM | 360,000 tested, 4.7% active | AID 743279; in the data active means activity change below about -50%; inconclusive means mostly about -30% to -49%
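THP-1 cells pretreated 1 hr with compounds (up to 57.5 uM final), then stimulated with LPS (250 ng/mL final) plus ATP (1.25 mM final); secreted IL-1B measured by AlphaLISA after 16 hr, decreased signal indicating inhibition.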
HT1080 IDH1KD tx: HT-1080 IDH1 knockdown cell toxicity (counter line); HT-1080 IDH1 knockdown viability, ATP luminescence, 48 h; Potency, µM (titrated, usually from 46.1 µM), inactives show at the top dose activity, negative = toxicity, hits mostly cytotoxic; 360,000 tested, 2% active; AID 686971;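 further: potency means the concentration at half of the fitted maximal effect; 0% = DMSO wells and -100% = cell-free medium wells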
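Cytotoxicity counter-line: IDH1KD HT-1080, 48 h, CellTiter-Glo. Curves classed by r2, magnitude and activity.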
HT1080-NT tox: kills 2HG-producing HT-1080-NT fibrosarcoma cells | HT-1080-NT fibrosarcoma viability, CellTiter-Glo ATP luminescence, 48 h | Potency, µM (series often up to 46.1 µM), for the others: at the highest dose activity, negative = less viability, most hits filed as cytotoxic | 360,000 tested, 1.6% active | AID 686970;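 further: NT is the 2HG producing partner of a matched IDH1 knockdown line; potency means the concentration at half of the fitted maximal effect; 0% = DMSO-treated cells and -100% = media-only wells without cells; nearly all actives have a fitted effect of over 55% in size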
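Viability by CellTiter-Glo luminescence after 48 h compound exposure at 37C of HT-1080-NT cells (750/well, RPMI, 5% FBS). % activity scaled between DMSO wells and medium-only wells, then curve-fitted and categorized by curve class.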
DT40 TDP1 no CPT: qHTS for Inhibitors of human tyrosyl-DNA phosphodiesterase 1 (TDP1): qHTS in cells in absence of CPT; DT40 Tdp1-/- hTDP1 cells, no CPT, ATP luminescence, 48 h; Potency, µM (titrated, usually from 46.2 µM), without a hit: at the highest dose activity change, negative = growth inhibition, actives largely listed as inhibitors; 420,000 tested, 15% active; AID 686978, 2013; further: potency means the concentration at half of the fitted maximal effect; nearly all actives have a fitted effect of over 55% in size
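Growth of hTDP1-complemented DT40 Tdp1-knockout cells is measured by ATP luminescence after at least 48 hr compound exposure at 37 °C, with DMSO substituting for the 20 nM CPT used in the parallel screen.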
DT40 TDP1 CPT: growth inhibition of DT40 Tdp1-/-;hTDP1 cells with camptothecin (screen for TDP1 inhibitors). chicken DT40 Tdp1-/-;hTDP1 cells + 20 nM CPT, ATP luminescence, 48 h. Potency, µM (doses to about 46.2 µM), inactives show at the highest dose activity change, negative = growth inhibition, most hits filed as inhibitors. 420,000 tested, 12% active; further: potency means the concentration at half of the fitted maximal effect; nearly all actives have a fitted effect of over 55% in size
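Chicken DT40 Tdp1-/- cells complemented with human TDP1, 400 cells/well, exposed to compounds plus 20 nM camptothecin for at least 48 h at 37 C; viability read as ATP content by CellTiter-Glo luminescence.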
* marks the source's active call; other numbers are inactive results; ? = inconclusive; nt = not tested or not shown. Unless noted, the call rests on the fitted dose curve; in most records, active means well fitted curve in the direction sought with a large enough effect; inconclusive means small, poorly fitted or top-dose-only effect, or another doubt; inactive means no such curve, though single readings can be large; an effect the other way counts as inactive or inconclusive. Unless noted, on the % scale 0 is the no-effect control and ±100 the full control effect.

SMILES	IL-1B inflam inh	HT1080 IDH1KD tx	HT1080-NT tox	DT40 TDP1 no CPT	DT40 TDP1 CPT
Cc1ccc(NC(=O)c2c(Nc3ccccc3C)sc(C(=O)c3ccccc3)c2N)cc1	nt	nt	nt	5.8µM*	?
Cc1ccc(CCNC(=O)C2CCN(S(=O)(=O)N3CCOCC3)CC2)cc1	13	9%	9%	?	-1%
CCOc1ccc(CCNC(=O)c2ccc(Nc3nc4ccccc4n4nnnc34)cc2)cc1OCC	nt	nt	nt	?	-23%
Cc1ccccc1NC(=O)CSc1nc2ccc(NC(=O)c3ccco3)cc2s1	nt	nt	nt	21µM*	16µM*
O=C1NC(=Nc2ccc3ccccc3c2)S/C1=C/c1ccco1	14	12%	14%	?	-19%
COc1ccccc1C(=O)Nc1ccc(S(=O)(=O)N2CCc3ccccc32)cc1	-9	1%	2%	21µM*	?
CCOc1ccc(NC(=O)c2oc3ccccc3c2NC(=O)C(C)(C)C)cc1	nt	nt	nt	18µM*	?
Cc1cc(C(=O)COC(=O)c2ccc(NC(=O)CC#N)cc2)c(C)n1C1CC1	-12	8%	3%	21µM*	21µM*
COc1ccc(OC)c(NC(=O)CN(Cc2ccc(F)cc2)C2CCCCC2)c1	-18	?	?	16µM*	?
C[C@@]12C(=O)N(Cc3ccco3)CC(=O)N1[C@H]1c3cc(Cl)ccc3OC[C@@H]1[C@@H]2c1ccccc1	?	-9%	-12%	?	?
CCOC(=O)c1c(C)oc2nc(C)nc(Nc3cc(C)cc(C)c3)c12	nt	nt	nt	0%	5%
Cc1cc(C)cc(N(C(=O)CNS(=O)(=O)c2ccccc2)C(C(=O)NCc2ccccc2)c2ccc(C)o2)c1 (stereo unspecified)	-7	11%	0%	-1%	2%
Fc1cccc(F)c1/C=N/NC(=S)Nc1cccnc1	-7	7%	8%	-11%	?
CCOc1ccc(-c2cc(C(=O)N/N=C/c3cccnc3)c3ccccc3n2)cc1	23	?	?	1.8µM*	2.3µM*
Cc1cc(N2CCCC2=O)ccc1S(=O)(=O)Nc1c(C)nn(C)c1C	34	0%	0%	9.2µM*	?
Cc1ccc(Sc2ccc(NC(=O)CCl)cc2)cc1C	-79*	-27%	-24%	?	23µM*
COC(=O)c1ccccc1NC(=O)c1noc2c1CC(C(C)(C)C)CC2 (stereo unspecified)	6	2%	3%	21µM*	?
O=C(NCc1cccnc1)C1CCCN(Cc2cnn(-c3ccccc3)c2-n2cccc2)C1 (stereo unspecified)	0	-16%	-13%	?	-26%
CCn1c(SCC(=O)NC2CCCC2)nnc1C(C)C	-6	19%	26%	-5%	3%
Cc1cc(C)n2c(Nc3ccc4c(c3)OCCO4)c(C(C)C)nc2n1	89	18%	15%	5.8µM*	8.2µM*
Cc1ccccc1C(=O)Nc1ccc(C(=O)NNC(=O)CCCOc2ccc(Cl)cc2Cl)cc1	-13	-18%	-14%	-23%	?
Cc1cc(C)cc(OCc2cc(=O)n3cc(C)sc3n2)c1	nt	nt	nt	-4%	-3%
C[C@H](NC(=O)Cc1ccccc1)C(=O)N1CCC2(CC1)NCCc1[nH]cnc12	12	11%	11%	1%	-22%
CCN1CCN(c2ccc([N+](=O)[O-])c(Sc3nc4ccccc4[nH]3)c2)CC1	?	-7%	-10%	?	?
COc1ccccc1NC(=O)NNC(=O)c1ccc2c(c1)NC(=O)C(C)(C)O2	20	?	?	?	23µM*
CCn1c(=O)cc(SCC(=O)N2CCN(c3ccccc3OC)CC2)c2ccccc21	-16	?	-4%	?	18µM*
Cn1nc(C(C)(C)C)cc1C(=O)N1CCCCC1c1cc(C(=O)NCc2ccccc2)no1 (stereo unspecified)	0	?	-2%	10µM*	10µM*
O=C(C[C@H]1CC[C@@H](NS(=O)(=O)c2ccccc2)[C@@H](CO)O1)NCc1ccc(Cl)c(Cl)c1	21	-11%	-11%	21µM*	21µM*
Cc1ccc(-c2nc3ccc(Br)cn3c2Cc2ccsc2)cc1	0	?	-6%	23µM*	15µM*
